A selection: hits, their analogues and other compounds. The true share with any hit is near 6.2%.
FMDV inh – foot and mouth disease virus antiviral activity | FMDV antiviral cell-based qHTS | Potency, µM (top dose mostly 57.9 µM), most hits filed as inhibitors | actives 1.2% (n = 410,000); calls by dose curve; tested in HEK293T cells; further: read-out not given here; nearly all actives have a fitted effect of over 45% in size
LASV entry inh – Lassa virus entry inhibition. Lassa virus pseudotype entry inhibition, cell reporter. Potency, µM (doses to about 37.9 µM), actives largely listed as inhibitors. actives 1.2% (n = 300,000). AID 540256; calls by dose curve; tested in HEK293 cells; further: nearly all actives have a fitted effect of over 50% in size
Marburg entry inh – inhibitors of Marburg virus binding or cell entry | Marburg virus pseudotyped entry inhibition, cell reporter | Potency, µM (doses to about 37.8 µM), hits mostly inhibitors | actives 1.8% (n = 300,000); calls by dose curve; tested in HEK293 cells
HCMV inh – blocks human cytomegalovirus replication | activity change, negative = inhibition, % at 57.5 µM | HFF cells, HCMV-luciferase reporter, 72 h; active compounds read low | actives 4.5% (n = 410,000) | AID 1259415; in the data active means activity change below about -60%; inconclusive means no clear call, values can overlap the other calls; inactive means above about -39%
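Luciferase read-out from HCMV-luciferase-infected HFFs (MOI 1 PFU/cell) 72 h post infection at 37C; compounds added after 16 h cell attachment; activity normalized between buffer-only basal and Salinomycin (10uM) inhibitor controls.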
Each line names hits and unclear results; the compound was inactive in the other large screens; ! = not confirmed by another sample.

CCC(=O)NC(c1ccccc1OC)c1ccc2cccnc2c1O (configuration not stated)	LASV entry inh inconclusive, Marburg entry inh 4.6µM (no result: HCMV inh)
CC(C)(C)C1CCN2CCCC(c3ccccc3)(C1)C2=O (configuration not stated)	none (no result: LASV entry inh, Marburg entry inh)
COc1cccc(C2CC(c3cccc(NS(C)(=O)=O)c3)=NN2C(=O)c2ccccc2)c1OC (configuration not stated)	LASV entry inh 14µM, Marburg entry inh inconclusive, HCMV inh -73
CN1CCN(C2=C(Cl)C(=O)c3ccccc3C2=O)CC1	FMDV inh 32µM, LASV entry inh inconclusive, Marburg entry inh inconclusive
CC(C)Oc1ccc(CCC(=O)N/N=C/c2ccncc2)cc1	LASV entry inh 1µM
CCCCn1c2c(cc(C(=O)OC)c1=O)C(=O)CCC2	none (no result: LASV entry inh, Marburg entry inh)
OC(c1ccccc1)(C1CCCCC1)C(CN1CCOCC1)c1ccccc1 (configuration not stated)	FMDV inh inconclusive, Marburg entry inh inconclusive
COC(=O)c1c(OCc2cccnc2)cc(=O)n2c1CCN(C(=O)c1cccc(N(C)C)c1)CC2	none (no result: LASV entry inh, Marburg entry inh, HCMV inh)
CN(C)CCCNC(=S)N(Cc1cccs1)Cc1cc2cc3c(cc2[nH]c1=O)OCCO3	LASV entry inh inconclusive, Marburg entry inh 23µM
O=C(N/N=C\c1cc(Cl)ccc1O)c1ccc(S(=O)(=O)N2CCCCC2)cc1	LASV entry inh inconclusive, Marburg entry inh inconclusive, HCMV inh -103
O=C(COc1ccc(Cl)cc1)Nc1ccc2nc(SCC(=O)N3CCOCC3)sc2c1	Marburg entry inh inconclusive
CCOc1ccc(NC(=O)Cn2cc(C(=O)c3ccc(F)cc3)c(=O)c3cc4c(cc32)OCCO4)cc1	none
Cc1nn2c(N3CCN(C)CC3)cc(C(C)(C)C)nc2c1-c1ccccc1	FMDV inh inconclusive, LASV entry inh inconclusive, Marburg entry inh 10µM, HCMV inh -67
N#CC(c1c(Cl)cccc1N1CCCCC1)N1CCCCC1 (configuration not stated)	none (no result: FMDV inh, LASV entry inh, Marburg entry inh)
Cn1nnnc1Sc1ncnc2scc(-c3ccc(C(F)(F)F)cc3)c12	FMDV inh 11µM, HCMV inh -99 (no result: LASV entry inh, Marburg entry inh)
O=C(Nc1ccccc1)c1ccc(CN2CCc3ccccc3C2)cc1	Marburg entry inh inconclusive, HCMV inh -67
COc1ccc(NC(=O)c2cc(OCCCN(C)C)nn2Cc2ccccc2)cc1	none (no result: LASV entry inh, Marburg entry inh, HCMV inh)
CC(C)CC(C(=O)NCc1ccc(F)cc1)N1Cc2ccccc2C1=O (configuration not stated)	none (no result: Marburg entry inh)
CCOc1ccc(CCNC(=O)CCC(=O)N2CCSc3ccccc32)cc1OCC	none (no result: LASV entry inh, Marburg entry inh)
CC1CCc2nc(NC(=O)c3cc(C(C)(C)C)nn3C)sc2C1 (configuration not stated)	none (no result: LASV entry inh, Marburg entry inh)
CCCCCCOc1ccc(/C(C)=N/NC2=NCCN2)cc1[N+](=O)[O-]	HCMV inh inconclusive (no result: LASV entry inh, Marburg entry inh)
O=C(CSc1nc2c(sc3ccccc32)c(=O)n1-c1ccccc1)NCc1ccco1	LASV entry inh inconclusive, Marburg entry inh inconclusive, HCMV inh -81
CC(C)CC(=O)NC(=S)Nc1ccc(N2CCN(C(=O)c3cccs3)CC2)cc1	FMDV inh inconclusive, LASV entry inh 5.6µM, Marburg entry inh inconclusive
Cc1oc(-c2ccc(Cl)cc2)nc1CN1CCCC(C(=O)N2CCOCC2)C1 (configuration not stated)	FMDV inh inconclusive (no result: LASV entry inh, Marburg entry inh)
O=C(CSc1ccc2ccccc2n1)N/N=C/c1ccccc1O	HCMV inh -100 (no result: LASV entry inh, Marburg entry inh)
CN(C)c1ccc(C2C=C(c3ccccc3)Nc3nnnn32)cc1 (configuration not stated)	Marburg entry inh inconclusive
Cc1ccc2c(c1)c(=O)c1ccccc1n2CCCC(=O)Nc1ccc(Cl)cc1C	none (no result: Marburg entry inh)
Cc1ccc(NNC(=O)c2cc(C(C)(C)C)nn2Cc2ccccc2)cc1	LASV entry inh inconclusive
O=C(Nc1cccc(-c2cnc3ccccc3n2)c1)c1ccccc1	none
CN(C)CCNC(=O)c1ccccc1	Marburg entry inh inconclusive
COc1ccc(-c2noc(CCCCC(=O)N3CCN(c4cc(C)ccc4C)CC3)n2)cc1	FMDV inh inconclusive, HCMV inh -96.3 (no result: LASV entry inh, Marburg entry inh)
COc1cccc(Oc2cn[nH]c2-c2ccc(O)cc2O)c1	Marburg entry inh inconclusive (no result: FMDV inh)
CCCSCCCNC(=O)C1CCN(C(=O)c2cc3sccc3n2C)CC1	none (no result: LASV entry inh)
N#Cc1nc(-c2ccc(COc3ccc(Cl)cc3)o2)oc1N1CCC(C(N)=O)CC1	FMDV inh inconclusive, HCMV inh -65
CCOc1c(Cl)cc(CNc2ccc(N3CCCC3)cc2)cc1OC	LASV entry inh inconclusive, Marburg entry inh inconclusive, HCMV inh -65
Cc1ccccc1-c1ccc2ncnc(N3CCOCC3)c2c1	none (no result: LASV entry inh, Marburg entry inh, HCMV inh)
CC(=O)C1=C(C)N(Cc2ccccc2)C(=O)NC1c1ccco1 (configuration not stated)	LASV entry inh inconclusive (no result: FMDV inh, HCMV inh)
Cc1cc(C)cc(C(=O)Nc2cccc(NC(=O)c3ccco3)c2)c1	HCMV inh -73
CC1=NN(C(C#N)c2ccccc2C)C(C)(C)C1 (configuration not stated)	HCMV inh -65
Cc1ccc(-c2csc(NC(=O)c3ccc(Br)cc3)c2C(=O)O)cc1	LASV entry inh inconclusive, Marburg entry inh 1.3µM, HCMV inh -95
CC(=O)c1c(C)[nH]c(C(=O)CSc2nnc(-c3ccco3)o2)c1C	FMDV inh inconclusive, LASV entry inh inconclusive, Marburg entry inh 11.2µM
CC(C)=CCCC(C)=CCON=C1C[C@@H](O)[C@@H](O)[C@@H]2[C@H]3C(=O)N(c4cccc(Oc5ccccc5)c4)C(=O)[C@@H]3CC[C@H]12	none (no result: FMDV inh, LASV entry inh, HCMV inh)
COc1ccc(C(=O)NC(C(=O)NCC2(N3CCCCC3)CCCCC2)C(C)C)cc1 (configuration not stated)	HCMV inh -76 (no result: LASV entry inh, Marburg entry inh)
O=C(Nc1ccc(O)cc1)c1ccccc1OCc1ccccc1	HCMV inh -77 (no result: LASV entry inh, Marburg entry inh)
CCOC(=O)/C=C1\NC(C)(C)CC2=C1CC(O)=C(OC)C2	none (no result: FMDV inh, LASV entry inh, HCMV inh)
Cc1cccc2sc(N(Cc3cccnc3)C(=O)CCS(=O)(=O)c3ccccc3)nc12	LASV entry inh inconclusive, HCMV inh inconclusive (no result: Marburg entry inh)
O=C(c1ccccc1)c1nn(-c2ccc(Cl)cc2)c(=O)cc1C(F)(F)F	FMDV inh 28.2µM, LASV entry inh 11.2µM, Marburg entry inh 8.91µM, HCMV inh -104.5
CCOC(=O)N1CCC(NC(=O)CSCc2nc(-c3ccc(OC)c(OC)c3)oc2C)CC1	Marburg entry inh inconclusive
O=c1[nH]c2cc3c(cc2cc1C(c1nnnn1Cc1ccccc1)N1CCCc2ccccc21)OCO3 (configuration not stated)	Marburg entry inh inconclusive, HCMV inh -85
O=c1cc(NS(=O)(=O)c2ccccc2)nc(SCc2ccc(Cl)cc2)[nH]1	Marburg entry inh inconclusive
CCN1CCN(Cc2ccc(NC(=O)c3cc(NC(=O)c4cncc(-c5cccs5)c4)cc(OC)c3)cc2C(F)(F)F)CC1	HCMV inh -102 (no result: LASV entry inh, Marburg entry inh)
COc1cc(OC)cc(C(=O)NCC(=O)OCC(=O)/C=C2/N(C)c3ccccc3C2(C)C)c1	Marburg entry inh inconclusive
Cc1ccc(CN2C(=O)c3ccccc3NC2c2cc(Br)ccc2O)cc1 (configuration not stated)	LASV entry inh inconclusive, Marburg entry inh inconclusive, HCMV inh -79.4
Cc1ccc(CC(=O)Nc2cc(C)on2)cc1	none (no result: HCMV inh)
Cc1cc(Br)cc2c1N(Cc1ccccc1OC(C)C)C(=O)C2=O	LASV entry inh inconclusive, Marburg entry inh inconclusive, HCMV inh -87.6
CSc1ccccc1NC(=O)COc1ccc(Cl)cc1Cl	Marburg entry inh inconclusive, HCMV inh inconclusive

Source: PubChem
